We go through 40 molecules from PubChem BioAssay (NCI).

The panel holds about 79,000 compounds, 15% with a hit somewhere; the sample as a whole holds those more often. Unmarked numbers belong to inactive results. Rule as the data show it: active = growth inhibition above about 70%; inactive = the rest.

The experiment is described as follows: NCI Yeast Anticancer Drug Screen. Data for the mec2-1 strain (AID 157). The conditions noted are these: S. cerevisiae mec2-1 strain, at 50.0 µM, hits give high values. The procedure: Growth inhibition of yeast strains with defined genetic alterations is measured as a screen for potential anti-cancer activity. Selected strains with alterations in DNA damage repair or cell cycle control were exposed to compounds and growth inhibition was measured relative to vehicle treated controls. The strain used in this assay is mec2-1
Take `NCCCN1CCCC1=O`: the growth inhibition was -21.3%.

For the molecule `CC(CCC#N)(CCC#N)C(=O)c1ccccc1`, the growth inhibition is 25.7%.

For the molecule `O=C1NC(=O)/C(=C\c2ccncc2)N1`, the growth inhibition is -7.8%.

Regarding `Cc1cc2nc(C)c(C)nc2cc1C`, the growth inhibition is -37.9%.

In the case of `C=CCC(OC(C)=O)c1ccc(OC)c(OC)c1` (stereo not given), the growth inhibition is 1.35%.

As to `Nc1nc(N)nc(N2CCCCC2)n1`, the growth inhibition is -5.75%.

As to `OC(CCN1CCCCC1)(c1ccccc1)c1ccccc1`, the growth inhibition is -21.9%.

Take `NS(=O)(=O)c1cc(=O)[nH]c(=O)[nH]1`: the growth inhibition was -10.8%.

In the case of `O=C(NC(=S)N1CC=CCC1)c1ccccc1`, the growth inhibition is 16.7%.

`O=C(NCc1ccccc1)c1cccc([N+](=O)[O-])c1`: the growth inhibition is 18.1%.

With `COC1OC(COC(C)=O)C(OC(C)=O)C(OC(C)=O)C1OC(C)=O` (stereo not given), the growth inhibition is 3.05%.

Regarding `O=C(NCc1ccccc1)/C(=C/c1ccccc1)NC(=O)c1ccccc1`, the growth inhibition is -31.4%.

On to `O=C(CCCl)OCCOc1ccccc1`, for which the growth inhibition was 4.3%.

As to `CCN1CCCC(N2c3ccccc3Sc3ccccc32)C1` (stereo not given), the growth inhibition was -15.2%.

In the case of `O=C(c1ccc(Cl)cc1)N1CCCCC1`, the growth inhibition is 2.85%.

As to `CC(=O)NNC(=S)N/C=C/c1c(C)ccc([N+](=O)[O-])c1[N+](=O)[O-]`, the growth inhibition was -35%.

`CC(=O)[C@@]1(O)CC[C@H]2[C@@H]3CC[C@@H]4CC(=O)CC[C@]4(C)[C@H]3[C@@H](O)C[C@@]21C`: the growth inhibition was -1.9%.

For `CC(C)NC(=O)OCc1c(COC(=O)NC(C)C)c(-c2ccc(Cl)cc2)n2c1CCC2`, the growth inhibition is -23.7%.

Take `Cn1c(=O)c2[nH]c(CC(=O)O)nc2n(C)c1=O`: the growth inhibition was 11%.

`CCC1CCC(C)NC1` (stereo not given): the growth inhibition was 2.75%.

As to `C[C@H](CCC[C@H](C)OS(=O)(=O)c1ccccc1)OS(=O)(=O)c1ccccc1`, the growth inhibition was -3.9%.

Consider `C=CC(=O)OC1CCC(C(C)(C)CC)CC1` (stereo not given), for which the growth inhibition is 14.1%.

As to `C=C1SC(=Nc2c(C)cccc2C)N(c2nc(Cl)nc(Cl)n2)C12CCCCC2`, the growth inhibition is -8.75%.

In the case of `COC(c1ccc2c(c1)OCO2)C(C)Br` (stereo not given), the growth inhibition was -4.4%.

`CC(=O)c1ccc(C)cc1`: the growth inhibition is 6.1%.

`CC(=O)c1cccs1`: the growth inhibition was -0.05%.

For `Cc1c(Cl)cccc1NC(=S)NC(=O)c1ccccc1`, the growth inhibition is 28.2%.

Turning to `C1Cc2onc(-c3noc4c3CCC4)c2C1`, the growth inhibition is -16.8%.

Turning to `CC1(C)CCC(C)(C)NC(=S)N1`, the growth inhibition was -8.35%.

For `OC(CBr)CCBr` (stereo not given), the growth inhibition was -31.1%.

Regarding `Nc1c(O)c(S(=O)(=O)O)c(O)c2c1C(=O)c1ccccc1C2=O`, the growth inhibition is -2.7%.

As to `CCCCNC(=O)c1ccc(OCC)cc1`, the growth inhibition is 20.4%.

In the case of `CS(=O)(=O)c1ccc(/C=C\C(=O)O)cc1`, the growth inhibition is 7.1%.

Regarding `O=[N+]([O-])c1c(Cl)ncnc1Cl`, the growth inhibition was -47.8%.

On to `N#CCCN1C(=O)CCC1C(=O)O` (stereo not given), for which the growth inhibition is -11.2%.

As to `Cn1c(=O)[nH]c2ccccc2c1=O`, the growth inhibition is 4.5%.

Regarding `S=c1nc2[nH]c3ccccc3c2n[nH]1`, the growth inhibition was -17.9%.

Regarding `COC(C(=O)C(O)C(C)O)C1Cc2cc3cc(OC4CC(OC5CC(O)C(O)C(C)O5)C(O)C(C)O4)c(C)c(O)c3c(O)c2C(=O)C1OC1CC(OC2CC(O)C(OC3CC(C)(O)C(O)C(C)O3)C(C)O2)C(O)C(C)O1` (stereo not given), the growth inhibition is -23.4%.

Regarding `C#CCSc1nnnn1-c1ccccc1`, the growth inhibition was -19.9%.

Regarding `CC(=O)C1C(=O)C(=O)N(c2ccc(Cl)c(Cl)c2)C1=O` (stereo not given), the growth inhibition is -21%.
